Experimental data published in PubChem BioAssay (EPA / NIEHS).
Several values for one entry are separate records, joined by “and”; a condition that tells them apart may be missing. Identical values can stand only once. Results filed as inconclusive are left out. Some structures have more than one record in an assay (separate samples or runs), and their calls can disagree. Activity calls are given as the source filed them. Rule for the calls, unless noted: active = hit-call score of the fitted dose curve at least 0.9, where 1 is the maximum; inactive = score below 0.9.

Columns and labels:
[1] = BSK_BT_PBMCCytotoxicity: PBMC Cytotoxicity Assessment in the BioMAP Diversity Plus: BT Assay (AID 2284225); settings: primary human B cells with PBMC;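 note: PBMC viability measured by Alamar Blue dye reduction fluorescence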
Outline: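 Viability by Alamar Blue reduction (6 h, ex/em 546/580 nm) after 90 h culture of SEB/TSST-1-activated PBMC (20 ng/mL each) given compound 1 h before activation. DMSO served as baseline for curve fitting.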

[2] = read-out: Secreted IgG (sIgG), gene 3500; assay: BSK_BT_sIgG: BioMAP Diversity Plus: BT Assay for Secreted IgG (sIgG) Biomarker Activity (AID 2284226); settings: primary human B cells with PBMC
Outline: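 ELISA quantitation of secreted IgG from human B cells co-cultured with PBMC, sampled 24 h post-dosing. Values fitted relative to DMSO vehicle as baseline, positive fitting direction.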

[3] = BSK_BT_Bcell_Proliferation: Viability Assessment in the BioMAP Diversity Plus: BT Assay for B cell Proliferation (AID 2284227); settings: primary human B cells with PBMC
Outline: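 Human B cell/PBMC co-culture; test chemical added; 72 h; TCA fix (10%), 0.1% SRB stain, A560 for total protein as a proliferation read-out; positive-direction fit vs DMSO baseline.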

[4] = read-out: Interleukin 17A (IL17A), IL17A (gene 3605); assay: BSK_BT_xIL17A: BioMAP Diversity Plus: BT Assay for Interleukin 17A (IL17A) Biomarker Activity (AID 2284229); settings: primary human B cells with PBMC
Outline: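 Luminex xMAP readout of secreted IL-17A; human B cell + PBMC co-culture; 24 h post-dose; positive-direction fit vs DMSO negative control.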

[5] = read-out: Tumor necrosis factor (Homo sapiens) (UniProt P01375); assay: BSK_BT_xTNFa: BioMAP Diversity Plus: BT Assay for Tumor necrosis factor alpha (TNF-alpha) Biomarker Activity (AID 2284230); settings: primary human B cells with PBMC
Outline: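 Read-out: Luminex xMAP quantitation of secreted TNF-alpha from a B cell/PBMC co-culture 24 h after compound addition. Signal analysed relative to DMSO vehicle, positive fitting direction.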

[6] = read-out: Vascular cell adhesion molecule 1 (VCAM1), VCAM1 (gene 7412); assay: BSK_MyoF_VCAM1: BioMAP Diversity Plus: MyoF Assay for Vascular cell adhesion molecule 1 (VCAM1) Biomarker Activity (AID 2284231); settings: primary human lung fibroblasts
Outline: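 MyoF system, lung fibroblasts; 24 h post-dose; VCAM-1 by ELISA; gain-of-signal fit vs DMSO baseline.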

[7] = read-out: Collagen I, COL1A1 (gene 1277); assay: BSK_MyoF_CollagenI: BioMAP Diversity Plus: MyoF Assay for Collagen I Biomarker Activity (AID 2284238); settings: primary human lung fibroblasts
Outline: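 ELISA readout of Collagen I after 24 h chemical treatment of primary human lung fibroblast cultures; gain of signal scored relative to DMSO vehicle baseline.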

[8] = read-out: Collagen III, COL3A1 (gene 1281); assay: BSK_MyoF_CollagenIII: BioMAP Diversity Plus: MyoF Assay for Collagen III Biomarker Activity (AID 2284239); settings: primary human lung fibroblasts
Outline: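 Lung fibroblast culture; 24 h compound exposure; collagen III by ELISA; gain-of-signal fit vs DMSO baseline.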

[9] = read-out: Interleukin 17F (IL17F), IL17F (gene 112744); assay: BSK_BT_xIL17F: BioMAP Diversity Plus: BT Assay for Interleukin 17F (IL17F) Biomarker Activity (AID 2284243); settings: primary human B cells with PBMC
Outline: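 Secreted IL-17F, read on LumineX xMAP beads, was taken as the endpoint. Cultures combined human B cells and peripheral blood mononuclear cells, sampled 24 hours after dosing, with DMSO serving as negative control.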

[10] = read-out: Actin alpha 1 (ACTA1), ACTA1 (gene 58); assay: BSK_MyoF_ACTA1: BioMAP Diversity Plus: MyoF Assay for Actin alpha 1 (ACTA1) Biomarker Activity (AID 2284244); settings: primary human lung fibroblasts
Outline: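 alpha-SMA levels read by ELISA against DMSO baseline, 24 h post-dose, in primary human lung fibroblasts. Parallel cultures stained with 0.1% SRB after 10% TCA fixation (560 nm) to flag overt cytotoxicity.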

[11] = read-out: Interleukin 2 (IL2), IL2 (gene 3558); assay: BSK_BT_xIL2: BioMAP Diversity Plus: BT Assay for Interleukin 2 (IL2) Biomarker Activity (AID 2284245); settings: primary human B cells with PBMC
Outline: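 Secreted IL-2 was read by Luminex xMAP from B cells co-cultured with PBMC (human primary) 24 h post-dosing; activity was analysed as gain of signal relative to DMSO vehicle.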

[12] = read-out: Basic fibroblast growth factor (bFGF), FGF2 (gene 2247); assay: BSK_MyoF_bFGF: BioMAP Diversity Plus: MyoF Assay for Basic fibroblast growth factor (bFGF) Biomarker Activity (AID 2284246); settings: primary human lung fibroblasts
Outline: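 bFGF was measured by ELISA in primary human lung fibroblasts 24 h after chemical addition. Signal was analysed as positive-direction change relative to DMSO baseline.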

[13] = read-out: Collagen IV, COL4A1 (gene 1282); assay: BSK_MyoF_CollagenIV: BioMAP Diversity Plus: MyoF Assay for Collagen IV Biomarker Activity (AID 2284247); settings: primary human lung fibroblasts
Outline: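 Collagen IV quantified by ELISA in human lung fibroblast cultures 24 h after chemical treatment, with DMSO as baseline. Parallel SRB staining (0.1% SRB after TCA fixation, 560 nm) flags overt cytotoxicity.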

[14] = read-out: Interleukin 6 (IL6), IL6 (gene 3569); assay: BSK_BT_xIL6: BioMAP Diversity Plus: BT Assay for Interleukin 6 (IL6) Biomarker Activity (AID 2284228); settings: primary human B cells with PBMC
Outline: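 Readout: secreted IL-6 via Luminex xMAP multiplex, 24 h post-dosing. System: primary human B cells co-cultured with PBMC. Signal change scored relative to DMSO vehicle, positive fitting direction.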

[15] = read-out: Monokine induced gamma interferon (MIG), CXCL9 (gene 4283); assay: BSK_KF3CT_MIG: BioMAP Diversity Plus: KF3CT Assay for Monokine induced gamma interferon (MIG) Biomarker Activity (AID 2284248); settings: primary human keratinocytes with fibroblasts
Outline: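 ELISA read-out of MIG after 24 h chemical exposure of human skin primary co-culture (keratinocytes, foreskin fibroblasts). Gain of signal relative to DMSO negative control was analysed.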

[16] = CCTE_Mundy_HCI_hNP1_Casp3_7: CCTE's Caspase-Glo 3/7 Assay in human neuroprogenitor cells for Apoptosis, Mundy Lab (AID 2284240)
Outline: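 Apoptosis is scored by activated caspase-3/7 luminescence in WA09-derived neural progenitor cells, measured 26.5 h after chemical dosing. Values represent gain of signal relative to DMSO vehicle.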

[17] = CCTE_Mundy_HCI_hNP1_CellTiter: CCTE's Cell Titer-Glo 2 Assay in human neuroprogenitor cells for Viability, Mundy Lab (AID 2284241; active = hit-call score of the fitted dose curve at least 0.9, where 1 is the maximum)
Outline: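 Human neural progenitor cells (hNP1, WA09-derived) were plated on poly-L-ornithine/laminin and grown 40 to 44 hours at 37 °C, 5% CO2 before chemical addition. Twenty-four hours later, ATP was measured by CellTiter-Glo luminescence; loss of signal versus DMSO indicates reduced viability.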

Measured: AC50

Sequence of Tumor necrosis factor (Homo sapiens) (P01375 whole entry, looked up): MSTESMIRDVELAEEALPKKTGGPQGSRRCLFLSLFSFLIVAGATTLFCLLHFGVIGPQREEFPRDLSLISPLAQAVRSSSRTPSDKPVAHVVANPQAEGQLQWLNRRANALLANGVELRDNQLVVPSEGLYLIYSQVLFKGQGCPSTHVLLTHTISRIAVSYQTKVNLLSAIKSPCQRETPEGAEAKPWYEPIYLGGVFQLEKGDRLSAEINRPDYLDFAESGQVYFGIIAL

Nc1cc([N+](=O)[O-])cc(Cl)c1O
inactive: [1] | [2] | [3] | [4] | [5] | [6] | [7] | [8] | [9] | [10] | [11] | [12] | [13]

CCN(CC)c1ccc(N=Nc2ccccc2)cc1
active: [2] 18 µM | [3] 30.3 µM | [4] 20 µM | [5] 31 µM | [6] 20 µM | [7] 20 µM | [9] 31 µM | [10] 23.8 µM | [11] 32.6 µM
inactive: [1] | [8] | [12]

CN(C(=O)C(F)(F)C(F)(F)C(F)(F)F)[Si](C)(C)C
inactive: [1] | [2] | [3] | [14] | [4] | [5] | [6] | [7] | [8] | [9] | [10] | [11] | [12] | [15]

Cc1cc(C)c(O)c(C(C)(C)C)c1
inactive: [1] | [2] | [3] | [14] | [4] | [5] | [9] | [11]
active: [6] 34.2 µM | [7] 30.6 µM | [8] 30.5 µM | [10] 29.8 µM | [12] 36.8 µM | [13] 32.4 µM

Cc1cnccn1
inactive: [1] | [3] | [14] | [4] | [5] | [6] | [7] | [8] | [9] | [10] | [11] | [12] | [13]
active: [2] 5.22 µM

C[Si](Cl)(Cl)CCC(F)(F)C(F)(F)C(F)(F)C(F)(F)C(F)(F)C(F)(F)F
active: [5] 3.33 µM
inactive: [1] | [2] | [3] | [4] | [5] | [6] | [7] | [8] | [9] | [10] | [11] | [12] | [15]

O=C(O)CCC(F)(F)C(F)(F)C(F)(F)C(F)(F)C(F)(F)C(F)(F)C(F)(F)F
inactive: [1] | [3] | [4] | [5] | [6] | [7] | [8] | [16] | [17] | [9] | [10] | [11] | [12] | [13] | [15]
active: [2] 3.33 µM and 5.61 µM | [11] 2.38 µM

C[C@]12CC[C@H]3C(=CCc4cc(O)ccc43)[C@@H]1CCC2=O
active: [2] 29.1 µM | [3] 26.1 µM | [9] 20 µM
inactive: [1] | [14] | [4] | [5] | [6] | [7] | [8] | [10] | [11] | [12] | [13]

O=C(F)C1(F)C(F)(F)C(F)(F)C(F)(F)C(F)(F)C1(F)F
inactive: [1] | [2] | [3] | [4] | [5] | [6] | [7] | [8] | [16] | [17] | [9] | [10] | [11] | [12] | [13] | [15]

O=C(Cl)C(F)(F)C(F)(F)C(F)(F)C(F)(F)C(F)(F)C(F)(F)F
inactive: [1] | [2] | [3] | [14] | [4] | [5] | [6] | [7] | [8] | [9] | [10] | [11] | [12] | [15]

NS(=O)(=O)C(F)(F)C(F)(F)C(F)(F)C(F)(F)C(F)(F)C(F)(F)F
active: [13] 25.5 µM and 20.4 µM
inactive: [1] | [2] | [3] | [4] | [5] | [6] | [7] | [8] | [9] | [10] | [11] | [12] | [15]

O=C1C=CC(=O)N1c1ccc(Cc2ccc(N3C(=O)C=CC3=O)cc2)cc1
active: [1] 4.43 µM | [2] 2.18 µM | [3] 3.64 µM | [4] 1.99 µM | [5] 4.89 µM | [6] 3.05 µM | [7] 2.69 µM | [8] 3.46 µM | [9] 2.45 µM | [10] 2.79 µM | [11] 4.5 µM | [12] 5.53 µM

CCN=C1C=CC(=C(c2ccc(N(CC)CC)cc2)c2ccc(N(CC)CC)cc2)c2ccccc21
active: [15] 2.63 µM and 2.31 µM
